Source: PubChem
VDR inh: blocks the human vitamin D receptor; P11473; VDR-SRC2-3 peptide fluorescence polarization, 2 h; Potency, µM, without a hit: max response, negative = inhibition, most hits filed as inhibitors; 400,000 tested, 0.93% active; note: potency is the fitted concentration of half-maximal effect
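Reagent solutions, kept cold and dark, are dispensed first; compounds are then pinned in at 23 nl, plates briefly spun, and incubated 2 h at ambient temperature. Inhibition of VDR–SRC2-3 peptide binding is read by fluorescence polarization.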
GALK inhibitor: blocks human galactokinase activity | 270,000 tested, 0.007% active | Purified GALK, Kinase-Glo residual ATP luminescence | Potency, µM (top dose mostly 57.5 µM), without a hit: at the top dose activity change, negative = inhibition, most hits filed as inhibitors | P51570; note: potency is the fitted concentration of half-maximal effect
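5 nM enzyme, 35 uM ATP, 100 uM galactose, 20 mM HEPES pH8.0, 5 mM MgCl2; 1 h RT; residual ATP by Kinase-Glo Plus luminescence, qHTS format.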
PLK1 PBD inh: PLK1 (human) polo-box domain binding inhibition | Potency, µM, for inactives: max response, negative = inhibition, most hits filed as inhibitors | 360,000 tested, 2.8% active | Plk1 PBD binding of FITC phosphopeptide, fluorescence polarization | AID 720504; note: potency is the fitted concentration of half-maximal effect; series mostly up to about 57 µM; nearly all actives have a fitted effect of over 65% in size
Target sequence (P53350 whole entry, looked up, the tested form may be a part): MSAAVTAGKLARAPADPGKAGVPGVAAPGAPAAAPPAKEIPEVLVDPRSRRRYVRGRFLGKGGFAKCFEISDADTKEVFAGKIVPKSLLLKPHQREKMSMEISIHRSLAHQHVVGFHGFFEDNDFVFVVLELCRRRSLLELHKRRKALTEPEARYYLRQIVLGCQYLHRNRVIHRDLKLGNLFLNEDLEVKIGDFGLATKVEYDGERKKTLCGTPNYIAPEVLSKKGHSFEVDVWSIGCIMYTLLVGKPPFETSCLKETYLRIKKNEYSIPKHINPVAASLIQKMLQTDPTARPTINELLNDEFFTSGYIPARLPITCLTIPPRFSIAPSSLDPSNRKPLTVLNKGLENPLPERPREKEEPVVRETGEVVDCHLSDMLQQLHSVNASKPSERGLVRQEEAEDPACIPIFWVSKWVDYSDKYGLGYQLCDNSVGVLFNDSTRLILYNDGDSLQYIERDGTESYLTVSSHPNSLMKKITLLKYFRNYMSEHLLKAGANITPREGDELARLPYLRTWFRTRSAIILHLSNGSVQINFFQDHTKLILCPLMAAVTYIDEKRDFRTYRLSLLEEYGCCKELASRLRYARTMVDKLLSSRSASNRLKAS
USP1 inh: USP1/UAF1 (human) deubiquitinase inhibition; O94782; recombinant USP1/UAF1, Ub-Rhodamine cleavage fluorescence; Potency, µM (highest dose often 57.1 µM), for the others: at the top dose activity change, negative = inhibition, hits mostly inhibitors; 390,000 tested, 0.23% active; AID 743255; note: potency is the fitted concentration of half-maximal effect; nearly all actives have a fitted effect of over 60% in size
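USP1/UAF1 complex at 1 nM was preincubated with compound for 15 min at room temperature, then Ub-Rho substrate (150nM final) was added. Fluorescence (480/540 nm) was read kinetically, 6 reads every 60 seconds.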
USP2a inh: USP2a (human) protease inhibition; O75604; USP2 core, Ub-CHOP2 coupled fluorogenic reporter, 485/531; Potency, µM (top dose mostly 38.3 µM), inactives show at the top dose activity change, negative = inhibition, most hits filed as inhibitors; 330,000 tested, 0.01% active;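 note: potency is the fitted concentration of half-maximal effect; plate controls were DMSO wells for no effect and full inhibition by NEM control for full effect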
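Cell-free coupled assay: 10nM USP2 core preincubated 30min RT with compound in Tris-HCl pH 8.0/CaCl2/CHAPS buffer, then 25nM Ub-CHOP2 and 25nM reporter substrate; fluorescence (Ex 485/Em 531) read after 60min RT, normalized to NEM inhibition, concentration-response curves fitted.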
FBPA coupling cs: coupling enzyme interference in Giardia aldolase counter-screen | coupling enzyme system counterscreen, AmpLite Red fluorescence | activity change, negative = inhibition, % at 58.2 µM, hits read low | 290,000 tested, 0.67% active | AID 2472; in the data active = activity change below about -30%
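Coupling enzymes only (glyceraldehyde-3-phosphate) + compound, at 57.5 uM final, 10 min RT; add substrate/coupling/AmpLite Red mix, 20 min RT; fluorescence ex 525/em 598 nm. Actives flag coupling-system interference.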
* = called active by the depositor; ? = inconclusive; . = no result shown. This is a sample that favours compounds with a hit; in the whole collection about 3.2% have one here. Unless noted, calls come from the whole dose curve; as a rule, active = well fitted curve in the direction sought with a large enough effect; inconclusive = small, poorly fitted or top-dose-only effect, or another doubt; inactive = no such curve, though single readings can be large; an effect the other way counts as inactive or inconclusive. Unless noted, % is set by controls: 0 for no effect and ±100 for the full control effect.

SMILES	VDR inh	GALK inhibitor	PLK1 PBD inh	USP1 inh	USP2a inh	FBPA coupling cs
CCCCN1C(=O)/C(=C/C=C/c2ccco2)C(=O)NC1=S	?	-4.4%	1.06µM*	?	5.5%	3.6
Cc1ccccc1N1C(=O)NC(=O)/C(=C\c2cc(Br)c(N3CCOCC3)o2)C1=O	?	-0.1%	103.5%	?	10.5%	2.8
Cc1ccc(CN2CCCN(Cc3ccccc3C)S2(=O)=O)cc1	5.6%	-1.4%	-7.4%	-14.3%	2.8%	-1.5
CCOC(=O)C(SP(=S)(OC)OC)c1ccccc1 (centres undefined)	3.55µM*	.	.	.	.	1.0
CC(C)C[C@H]1C(=O)N2CCC[C@@H]2[C@@]2(O)O[C@](NC(=O)[C@@H]3C=C4c5cccc6[nH]cc(c56)C[C@@H]4N(C)C3)(C(C)C)C(=O)N12	?	.	.	.	.	-25.9
C[C@]12CCC3C(CC[C@H]4C[C@@H](O)CC[C@]34C)C1CC[C@@H]2N (some centres undefined)	9.3%	.	1.6%	-20.6%	0.0%	.
O=C1NC(=O)N(Cc2ccc(F)cc2)C(=O)/C1=C\C=C\c1ccco1	?	-13.3%	?	-18.6%	15.0%	1.3
Cc1cccc(-n2c(O)c(/C=C3/C(c4ccccc4)=Nc4ccccc43)c(=O)[nH]c2=O)c1	89.1µM*	-11.5%	13.4µM*	?	-6.6%	5.7
N#CSCC(=O)N1c2ccccc2CCc2ccccc21	?	.	10.6µM*	-6.5%	-0.9%	0.8
O=C(CN1CCCCC1)c1ccc(OC(F)F)cc1	4.2%	1.2%	-8.0%	1.7%	1.0%	-0.9
CCC(C)N=Cc1c(O)n(-c2ccccc2)c(=O)[nH]c1=O (centres undefined)	?	-0.6%	26.7µM*	-3.4%	4.6%	-2.0
O=c1[nH]c(=S)n(-c2ccc(Br)cc2)c(O)c1C=Nc1ccc(N2CCOCC2)cc1	?	0.5%	?	31.6µM*	2.0%	-1.2
Cc1cc(C=O)c(C)n1CC1CCCO1 (centres undefined)	8.6%	-0.8%	-18.0%	-17.4%	2.7%	-1.9
CCCCN1C(=O)/C(=C\c2ccco2)C(=O)N(CCc2ccccc2)C1=O	147.7%	2.9%	0.844µM*	-12.1%	?	0.3
C[C@H]1C=CC(=O)O[C@H]1c1ccccc1	-1.4%	.	-3.7%	?	.	4.6
O=C1NCN(c2ccccc2)C12CCN(C(c1ccnc3ccccc13)c1nnnn1Cc1ccccc1)CC2 (centres undefined)	.	.	-14.7%	.	.	.
CC(C)C1C(=O)N2CCC[C@H]2[C@]2(O)O[C@](NC(=O)[C@@H]3C=C4c5cccc6[nH]cc(c56)C[C@H]4N(C)C3)(C(C)C)C(=O)N12 (some centres undefined)	44.7µM*	.	.	.	.	.
CCNC(=O)O/N=C(\C)c1sc(-c2ccccc2)nc1C	-3.5%	3.7%	23.8µM*	-19.4%	-4.4%	-0.2
CCCCN1C(=O)/C(=C/c2ccc(N(C)C)cc2)C(=O)N(Cc2ccco2)C1=O	12.9%	.	?	-26.5%	5.8%	-1.2
CNC(=S)N(C)CCc1cc2c(c(OC)c1/C=C1/C(=O)NC(=O)N(C)C1=O)OCO2	-18.1%	-5.5%	?	-14.5%	1.8%	-2.3
CC(C)[C@]1(NC(=O)[C@@H]2C=C3c4cccc5[nH]cc(c45)C[C@H]3N(C)C2)O[C@@]2(O)C3CCCN3C(=O)[C@H](Cc3ccccc3)N2C1=O (some centres undefined)	.	.	.	.	.	-31.8*
Clc1ccc(CCNCc2ccncc2)c(Cl)c1	-10.6%	0.1%	-8.6%	-28.6%	-1.7%	-0.6
CC(C)Sc1nnc([C@@H](N)Cc2c[nH]c3ccccc23)o1	16.3%	4.2%	-0.9%	-19.9%	-0.6%	-1.8
CCc1ccc(N2C(=O)NC(=O)/C(=C\C=C\c3ccco3)C2=O)cc1	?	5.1%	1.34µM*	-20.6%	-2.2%	-1.6
COc1ccc(/C=C/C(=O)NC(=S)N2C[C@H]3C[C@H](C2)c2cccc(=O)n2C3)cc1OC	-7.0%	.	-10.6%	-10.4%	2.4%	0.1
SMILES	VDR inh	GALK inhibitor	PLK1 PBD inh	USP1 inh	USP2a inh	FBPA coupling cs
CC(C)(Cl)[N+](=O)[O-]	5.7%	.	-7.9%	7.6%	-0.6%	.
COP(=S)(OC)Oc1ccc([N+](=O)[O-])cc1	15.8µM*	.	.	.	.	3.1
COc1ccc(N2CCN(C(=O)c3cc(=O)[nH]c4ccccc34)CC2)cc1	-6.3%	0.7%	26.7µM*	-7.3%	2.7%	-1.4
CCCCn1c(O)c(C(CC)=NCCc2ccccc2)c(=O)[nH]c1=O	-4.2%	1.5%	-0.6%	-19.3%	.	3.9
CCOC(=O)C1(CCc2ccccc2)CCN(Cc2ccc(NC(C)=O)cc2)CC1	-10.0%	3.3%	-13.3%	-0.9%	-2.3%	2.0
CC(C)c1ccc(N2C(=O)CC(=O)NC2=O)cc1	-14.1%	2.5%	-17.4%	-16.0%	0.6%	2.2
COC(=O)C1=C(c2ccc(OC)c(OC)c2)C[C@@H]2CC[C@H]1N2C(=O)NCCNC(C)=O	-0.7%	.	-5.1%	-21.6%	1.3%	.
COc1c(/C=C2/C(=O)NC(=O)N(C)C2=O)c(CCN(C)C(=O)c2ccccc2)cc2c1OCO2	-22.5%	.	26.7µM*	-19.4%	-3.3%	-0.2
O=C(O)COc1ccc(Br)cc1C(c1c(C(=O)O)[nH]c2ccccc12)c1c(C(=O)O)[nH]c2ccccc12	?	-2.8%	26.7µM*	-26.3%	-6.0%	14.6
C[C@@H]1O[C@H](O[C@@H]2CC[C@@]3(C=O)[C@H]4CC[C@@]5(C)[C@@H](C6=CC(=O)OC6)CC[C@@]5(O)[C@@H]4CC[C@]3(O)C2)C[C@H](O)[C@@H]1O	-11.2%	.	.	.	.	0.3
CC(C)c1ccc(N2C(=O)NC(=O)/C(=C/C=C/c3ccco3)C2=O)cc1	-13.0%	.	0.67µM*	-14.9%	3.1%	3.0
CCOC(=O)[C@]12Cc3cc(C)ccc3[C@H]1N(C)C(=O)c1ccccc12	.	.	-17.1%	.	.	.
O=c1[nH]c(=S)n(-c2ccccc2F)c(O)c1C=Nc1ccc(N2CCOCC2)cc1	-1.5%	-1.1%	-14.8%	25.1µM*	4.2%	-0.9
O=C(CCl)c1ccc(Oc2ccc(C(=O)CCl)cc2)cc1	7.08µM*	.	.	.	.	.
CCOC(=O)c1c(C)n(Cc2ccco2)c2ccc(O)cc12	-3.6%	4.0%	-4.8%	1.7%	.	0.3
COc1cccc(N2C(=O)CC(=O)NC2=O)c1	-28.4%	-0.8%	-13.3%	-6.4%	0.8%	0.5
